# Values joined by “and” are separate entries in the source; they are usually repeats but may differ in a detail not shown here. Identical values can stand only once. About 5,400 (1.8%) of roughly 300,000 compounds were called active. Roughly 28% stayed inconclusive and do not appear here. The sample as a whole holds a higher share of actives than the screen did. Unmarked numbers belong to inactive results. Calls come from the whole dose curve; tested in HEK293 cells.
# Experiment: qHTS for inhibitors of binding or entry into cells for Marburg Virus
# Conditions: Marburg virus pseudotyped entry inhibition, cell reporter; series mostly up to 37.8 µM; activity change, negative = inhibition: at the top concentration
# % is set by controls: 0 for no effect and ±100 for the full control effect; potency is the fitted concentration of half-maximal effect.
Compound,"activity change, negative = inhibition",Potency
COc1ccccc1NC(=O)N1CCCC1C(=O)NCc1cccs1 (stereo unspecified),2.43% [at 46.1 µM],–
CN(C)c1cc2c(Nc3ccc4c(cnn4Cc4ccccc4)c3)ncnc2cn1,–,8.91 µM (active)
Cc1oc2ccc(O)c(CN3CCCCC3)c2c1C(=O)Nc1cccc(C(F)(F)F)c1,–,10 µM (active)
CC(NS(=O)(=O)c1ccc(OCC(=O)N2CCCC2)cc1)c1ccccc1 (stereo unspecified),1.04% [at 46.1 µM],–
Cc1ccc(C)c(NC(=O)C2CCCN2C(=O)OC(C)(C)C)c1 (stereo unspecified),0%,–
COc1cc(/C=N/NC(=O)c2cccnc2)ccc1OC(=O)c1cccc(Br)c1,2.52%,–
COc1ccc(N2CC(C(=O)N[C@@H](C)C(=O)N3CCCCC3)CC2=O)cc1 (stereo partly specified),7.02% [at 46.1 µM],–
Cc1cc(C)nc(N2CCC(C(=O)Nc3ccc4c(c3)OCCO4)CC2)n1,-25.8% [at 46.1 µM],–
CC1(C)C(=O)CCC2(C)C1=CCC1C2C(=O)CC2(C)C1CCC2(O)C(=O)CO (stereo unspecified),-26.4%,–
CCCCCC(=O)Nc1ccc(C(=O)N/N=C/c2ccc([N+](=O)[O-])cc2)cc1,-0.0189%,–
N#Cc1cc([N+](=O)[O-])ccc1NC(=O)COC(=O)c1cnccn1,21.5%,–
Cc1ccc(C)c(NS(=O)(=O)c2ccc(OCC(=O)NCc3cccnc3)cc2)c1,-33.3%,–
Cc1cc(C)c2cc(CN(Cc3nnnn3Cc3ccc(F)cc3)C3CCCC3)c(=O)[nH]c2c1,2.92%,–
Cn1c(=O)[nH]c2c(c(C(=O)O)nn2C)c1=O,-0.0312% [at 46.1 µM],–
COc1cc(/C=N/NC(=O)Nc2ccccc2)ccc1OCCOc1ccccc1C,–,2.31 µM (active)
COC(=O)c1sc2ncccc2c1OCc1ccc(Cl)cc1Cl,5.87%,–
COC(=O)c1ccc(COc2ccc(/C=N/NC(=O)C(=O)Nc3ccc(OC)cc3)cc2OC)o1,-1.32% [at 46.1 µM],–
COCCCn1c(SCC(=O)Nc2ccccc2)nnc1-c1ccncc1,-0.876% [at 46.1 µM],–
CC1(C)CC(=O)c2ccc(O)cc2O1,-6.25% [at 46.1 µM],–
Cc1ccccc1N/N=C/c1ccc(N2CCOCC2)cc1,22.1%,–
COc1ccccc1-n1c(=S)[nH]c2c(sc(=S)n2-c2ccc(C)cc2C)c1=O,-1.23% [at 46.1 µM],–

Compound,"activity change, negative = inhibition",Potency
O=C(C1CC(=O)N(c2ccc(Br)cc2)C1)N1CCCC1 (stereo unspecified),1.98%,–
Cc1ccc(S(=O)(=O)N(CC(=O)NCc2ccco2)c2ccccc2C)cc1,22.1% [at 46.1 µM],–
O=C(O)c1ccc2c(=O)n3c(nc2c1)/C(=C/c1ccc(OC(F)F)cc1OC(F)F)CC3,14.9% [at 46.1 µM],–
Cc1cccc(OCC(=O)Nc2ccc(C(=O)O)cc2NC(=O)COc2cccc(C)c2)c1,-5.1%,–
Cc1cc(C)nc(Nc2cc([N+](=O)[O-])ccc2C)n1,-0.158% [at 46.1 µM],–
O=C(Cn1cnc2ccccc2c1=O)NNC(=O)c1ccccc1F,11.2%,–
COc1cc(/C=N/Nc2nc3ccccc3s2)ccc1O,–,10 µM (active)
Cc1cc(C)nc(-n2nc(C)cc2NC(=O)c2ccc(Br)o2)n1,4.69%,–
O=C(NC(Nc1nc2ccc([N+](=O)[O-])cc2s1)(C(F)(F)F)C(F)(F)F)c1ccccc1,–,0.517 µM (active)
COc1ccc(C)cc1N(CC(=O)N1CCCC1)S(=O)(=O)c1ccccc1,4.32% [at 46.1 µM],–
COCc1ccc(C(=O)NC2CC(C)(C)Cc3c2cnn3-c2ccc(C)cc2)o1 (stereo unspecified),-15.2%,–
CC1(C)C(C=C(Cl)Cl)C1C(=O)N(Cc1ccc(Cl)cc1)C1CCS(=O)(=O)C1 (stereo unspecified),–,12.6 µM (active)
Cc1ccc(C)c(NC(=O)C2Cc3ccccc3CN2C(=O)OCc2ccccc2)c1 (stereo unspecified),–,2.51 µM (active)
CC1CC(C)CN(CCC(=O)Nc2ccc3c(c2)CCC3)C1 (stereo unspecified),–,7.3 µM (active)
CCOc1ccc(CN2CCCN(C)CC2)cc1,-2.41%,–
CNCC[C@H](Oc1ccc(C(F)(F)F)cc1)c1ccccc1,–,10.3 µM (active) and 7.08 µM (active)
c1ccc(C2c3[nH]c4ccccc4c3CCN2Cc2cccn2-c2cccnc2)nc1 (stereo unspecified),-6.35% [at 46.1 µM],–
CCS(=O)(=O)Nc1ccc(C2=NN(C(C)=O)C(c3cccs3)C2)cc1 (stereo unspecified),-4.67% [at 46.1 µM],–
Cc1cc(C(F)(F)F)nc(SCC(=O)Nc2nccs2)n1,-18.3% [at 46.1 µM],–
Cc1c(C(=O)NCCN2CCOCC2)sc2nc(-c3ccc(F)cc3)cn12,-11.1%,–
Cc1cc(NC(=O)C(C)SCC(=O)Nc2ccccc2N2CCCCC2)no1 (stereo unspecified),-30%,–

Compound,"activity change, negative = inhibition",Potency
CCOC(=O)N1CCN(C(=O)c2ccc(CN(c3ccc(C)c(C)c3)S(C)(=O)=O)cc2)CC1,-7.05%,–
COc1ccccc1N(CC(=O)Nc1ccccc1C(=O)N1CCCC1)S(C)(=O)=O,-13.4% [at 46.1 µM],–
CC(=O)OCC(=O)C1(O)CCC2C3CC(C)C4=CC(=O)CCC4(C)C3C(O)CC21C (stereo unspecified),-12.6% [at 46.1 µM],–
COc1ccc(C(=O)Nc2ccc(S(=O)(=O)NC(C)C)cc2)cc1,-1.9%,–
Cc1ccc2[nH]cc(CCNC(=O)c3ccc([N+](=O)[O-])cc3)c2c1,3.86%,–
CCCCn1c(N)c(N(Cc2ccccc2OC)C(=O)COc2cc(C)ccc2Cl)c(=O)[nH]c1=O,-20.6%,–
O=C(Nc1ccccc1)C1CCN(C(=O)c2ccc(Br)cc2)CC1,-6.33%,–
Cc1ccc2nc(C)cc(N/N=C/c3ccc(F)cc3)c2c1,9.21% [at 46.1 µM],–
O=C(CCl)NNc1cccc(Cl)n1,5.94% [at 46.1 µM],–
COc1ccccc1CC(=O)NCCc1c[nH]c2ccccc12,-23.9% [at 46.1 µM],–
c1cnc(NC2C3CC4CC(C3)CC2C4)nc1 (stereo unspecified),-0.235%,–
CCc1cc(C(=O)c2ccc(OC)cc2)c(NC(=O)CN2CCN(C)CC2)s1,–,3.55 µM (active)
COc1cc(-n2c(=S)[nH]c3ccc(C)cc3c2=O)c(Cl)cc1Cl,–,5.62 µM (active)
Cc1cc(C(=O)N/N=C/c2ccccn2)c2ccccc2n1,12.2% [at 46.1 µM],–
CCC(=O)Nc1ccc(S(=O)(=O)Nc2c(NC)c3ccccc3oc2=O)cc1,-29.2% [at 46.1 µM],–
CC(C)c1ccc2c(c1)c(SC(C)(C)C)c(CC(C)(C)C(=O)O)n2Cc1ccc(Cl)cc1,–,11.2 µM (active) and 6.51 µM (active)
N#CC1=C(SCc2ccccc2)NC(=O)C(C#N)C12CCCC2 (stereo unspecified),-21.9%,–
O=C(CSc1nnc(N2CCOCC2)n1-c1cccc(F)c1)N1CCN(c2ccccn2)CC1,-2.18%,–
COc1ccc(-c2nn(-c3ccccc3)cc2CN2CCCO2)c(F)c1,-6.45% [at 46.1 µM],–
